# Reference: paper PMC5700166
# Tests used:
# Experiment in all cases: protein-binding microarray (PBM); PBM: ~300 nM protein, 6 mM HEPES pH 7.8, 80 mM KCl, 0.5 mM EDTA, 0.5 mM EGTA, 6% glycerol, 35 ng/ul poly-dIdC, 1% milk, 1 h, room temperature; Ap Aiptasia and Nv Nematostella (sea anemones) / Co Capsaspora / Aq Amphimedon (sponge) / Dm Drosophila / Hu human; RHD is the Rel homology domain; high values mean tight binding
# Conditions in all cases: dsDNA, one strand shown
# [1] = molecular target: T1, GST-Ap-NF-kB RHD (Exaiptasia pallida (Aiptasia), UniProt A0A913YAJ5 2-422)
# T1 sequence: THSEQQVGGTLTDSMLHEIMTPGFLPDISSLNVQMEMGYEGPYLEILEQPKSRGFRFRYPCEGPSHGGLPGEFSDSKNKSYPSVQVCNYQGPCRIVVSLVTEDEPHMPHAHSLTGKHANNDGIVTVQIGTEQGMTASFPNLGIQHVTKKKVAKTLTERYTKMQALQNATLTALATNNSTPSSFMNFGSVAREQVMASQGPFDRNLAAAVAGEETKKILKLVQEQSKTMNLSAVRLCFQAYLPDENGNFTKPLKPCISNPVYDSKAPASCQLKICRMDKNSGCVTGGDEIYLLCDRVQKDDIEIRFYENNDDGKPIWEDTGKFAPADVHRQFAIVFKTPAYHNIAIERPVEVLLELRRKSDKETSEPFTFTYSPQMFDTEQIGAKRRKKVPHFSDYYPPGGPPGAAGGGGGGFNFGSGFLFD
# [2] = molecular target: T2, GST-Nv-NF-kB (Cys allele) (Nematostella vectensis, UniProt E5G601 2-411)
# T2 sequence: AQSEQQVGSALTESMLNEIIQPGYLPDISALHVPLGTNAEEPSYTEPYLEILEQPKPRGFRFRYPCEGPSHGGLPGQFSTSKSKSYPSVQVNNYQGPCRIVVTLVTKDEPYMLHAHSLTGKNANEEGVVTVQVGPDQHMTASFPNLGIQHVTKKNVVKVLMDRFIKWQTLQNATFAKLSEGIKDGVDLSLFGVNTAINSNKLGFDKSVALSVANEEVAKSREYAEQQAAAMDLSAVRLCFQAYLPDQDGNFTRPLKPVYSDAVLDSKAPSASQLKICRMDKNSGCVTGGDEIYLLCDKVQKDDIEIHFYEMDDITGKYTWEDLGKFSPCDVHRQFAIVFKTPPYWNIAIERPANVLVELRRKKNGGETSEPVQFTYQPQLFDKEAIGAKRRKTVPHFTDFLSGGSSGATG
# [3] = molecular target: T3, GST-Co-NF-kB (Capsaspora owczarzaki, UniProt F1ARL5 200-546)
# T3 sequence: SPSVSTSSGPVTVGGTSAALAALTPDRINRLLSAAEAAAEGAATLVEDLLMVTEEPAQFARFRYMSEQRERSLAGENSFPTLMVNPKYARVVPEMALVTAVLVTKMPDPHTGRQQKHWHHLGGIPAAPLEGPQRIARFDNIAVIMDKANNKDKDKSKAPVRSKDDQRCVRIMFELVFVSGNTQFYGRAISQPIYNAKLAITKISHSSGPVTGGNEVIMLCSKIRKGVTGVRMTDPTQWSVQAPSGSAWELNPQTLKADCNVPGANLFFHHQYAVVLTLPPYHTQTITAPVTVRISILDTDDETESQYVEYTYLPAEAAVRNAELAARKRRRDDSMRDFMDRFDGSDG
# [4] = molecular target: T4, GST-Dm-Relish (Drosophila melanogaster, UniProt Q94527 99-473)
# T4 sequence: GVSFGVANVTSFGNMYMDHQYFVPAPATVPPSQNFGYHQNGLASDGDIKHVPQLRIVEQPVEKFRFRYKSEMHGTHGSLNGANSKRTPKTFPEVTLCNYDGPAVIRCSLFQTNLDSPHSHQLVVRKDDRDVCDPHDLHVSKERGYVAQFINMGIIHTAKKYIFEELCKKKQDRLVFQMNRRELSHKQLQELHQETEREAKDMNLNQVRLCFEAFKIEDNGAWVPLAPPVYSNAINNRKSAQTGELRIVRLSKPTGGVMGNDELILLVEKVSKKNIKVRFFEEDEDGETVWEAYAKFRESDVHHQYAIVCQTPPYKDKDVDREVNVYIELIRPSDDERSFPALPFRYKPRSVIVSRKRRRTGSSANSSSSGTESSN
# [5] = molecular target: T5, GST-Aq-NF-kB (Amphimedon queenslandica, UniProt A9Y5G7 2-389)
# T5 sequence: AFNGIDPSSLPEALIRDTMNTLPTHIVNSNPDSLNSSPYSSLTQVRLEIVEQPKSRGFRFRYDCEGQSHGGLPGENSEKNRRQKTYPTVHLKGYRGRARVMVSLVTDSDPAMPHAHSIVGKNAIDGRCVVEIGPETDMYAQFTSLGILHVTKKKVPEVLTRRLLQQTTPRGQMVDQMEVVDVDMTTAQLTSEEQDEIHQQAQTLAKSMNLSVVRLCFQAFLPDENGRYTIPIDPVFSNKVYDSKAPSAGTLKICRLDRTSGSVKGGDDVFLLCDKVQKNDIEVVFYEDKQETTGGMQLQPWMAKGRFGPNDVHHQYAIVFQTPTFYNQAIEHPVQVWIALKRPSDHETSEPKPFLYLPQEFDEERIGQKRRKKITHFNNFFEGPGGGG
Sequence,binding signal [1] [z-score],binding signal [2] [z-score],binding signal [3] [z-score],binding signal [4] [z-score],binding signal [5] [z-score]
CCGATTAACATCATAATTCCCAATGATGTTAATCGGGTCTTGATTCGCTTGACGCTGCTG,1.92,3.54,2.94,2.22,2.84
CCGATTAACATCAGGGAACTACATGATGTTAATCGGGTCTTGATTCGCTTGACGCTGCTG,1.52,1.1,1.62,8.31,2.44
CCGATTAACATCAGGGAAATTCATGATGTTAATCGGGTCTTGATTCGCTTGACGCTGCTG,4.54,6.28,4.15,2.26,5.94
CCGATTAACATCACAACCCCCCCTGATGTTAATCGGGTCTTGATTCGCTTGACGCTGCTG,5.55,3.59,3.83,6.16,4.6
CCGATTAACATCAGACCTCCCCCTGATGTTAATCGGGTCTTGATTCGCTTGACGCTGCTG,6.03,3.94,5.48,2.4,4.44
CCGATTAACATCAGGGAATATTATGATGTTAATCGGGTCTTGATTCGCTTGACGCTGCTG,5.06,5.86,3.81,3,5.75
CCGATTAACATCATGGGAAAAAATGATGTTAATCGGGTCTTGATTCGCTTGACGCTGCTG,1.94,3.64,4.93,1.7,2.57
CCGATTAACATCAGGGGACTATATGATGTTAATCGGGTCTTGATTCGCTTGACGCTGCTG,5.4,4.97,2.59,2.85,4.61
CCGATTAACATCAGGGGGGGACCTGATGTTAATCGGGTCTTGATTCGCTTGACGCTGCTG,7.43,4.15,5.99,4.96,5.51
CCGATTAACATCAGGGGCAACCCTGATGTTAATCGGGTCTTGATTCGCTTGACGCTGCTG,2.71,2.89,2.31,3.06,5.52
CCGATTAACATCAGGGGGATAGATGATGTTAATCGGGTCTTGATTCGCTTGACGCTGCTG,4.85,3.25,5.41,2.03,3.47
CCGATTAACATCAAGGGGGGGGCTGATGTTAATCGGGTCTTGATTCGCTTGACGCTGCTG,5.13,3.96,4.65,5.21,4.89
CCGATTAACATCAAGGGGGAGGGTGATGTTAATCGGGTCTTGATTCGCTTGACGCTGCTG,4.24,3.46,4.4,3.15,4.42
CCGATTAACATCAAAAACACCCCTGATGTTAATCGGGTCTTGATTCGCTTGACGCTGCTG,4.85,3.9,3.98,5.77,4.95
CCGATTAACATCAGGGAAAACGATGATGTTAATCGGGTCTTGATTCGCTTGACGCTGCTG,2.75,3.95,3.39,1.18,2.74
CCGATTAACATCAGGGATCCCCATGATGTTAATCGGGTCTTGATTCGCTTGACGCTGCTG,7.26,4.8,3.74,9.65,4.64
CCGATTAACATCACCCCTCCCCGTGATGTTAATCGGGTCTTGATTCGCTTGACGCTGCTG,5.01,3.48,4.15,3.47,3.26
CCGATTAACATCAAACTTTCCCATGATGTTAATCGGGTCTTGATTCGCTTGACGCTGCTG,3.24,4.83,4.07,1.39,5.27
CCGATTAACATCAGGGAAAGTAATGATGTTAATCGGGTCTTGATTCGCTTGACGCTGCTG,3.01,4.93,3.38,2.08,4.25
CCGATTAACATCAGGGAGTCCCATGATGTTAATCGGGTCTTGATTCGCTTGACGCTGCTG,4.64,3.33,1.13,9.06,4.21
CCGATTAACATCAGGGATCACCCTGATGTTAATCGGGTCTTGATTCGCTTGACGCTGCTG,3.86,2.9,1.02,6.12,5.65
CCGATTAACATCAGGGAGATTTGTGATGTTAATCGGGTCTTGATTCGCTTGACGCTGCTG,3.21,4.56,2.54,1.8,4.63
CCGATTAACATCAAAAATTGCCCTGATGTTAATCGGGTCTTGATTCGCTTGACGCTGCTG,1.25,1.84,1.78,1.5,2.99
CCGATTAACATCAGGGGATCCCATGATGTTAATCGGGTCTTGATTCGCTTGACGCTGCTG,7.15,5.1,2.81,10,4.95
CCGATTAACATCAAGGGAAACCCTGATGTTAATCGGGTCTTGATTCGCTTGACGCTGCTG,4.71,5.3,2.82,7.64,5.8

Sequence,binding signal [1] [z-score],binding signal [2] [z-score],binding signal [3] [z-score],binding signal [4] [z-score],binding signal [5] [z-score]
CCGATTAACATCAGGGGTCCCCATGATGTTAATCGGGTCTTGATTCGCTTGACGCTGCTG,4.7,2.57,1.99,7.31,3.6
CCGATTAACATCAGTAATTCCCATGATGTTAATCGGGTCTTGATTCGCTTGACGCTGCTG,4.02,4.3,5.42,7.23,4.24
CCGATTAACATCACAGGGAATTCTGATGTTAATCGGGTCTTGATTCGCTTGACGCTGCTG,4.57,5.56,3.45,3.71,4.62
CCGATTAACATCAGGGAATCTCATGATGTTAATCGGGTCTTGATTCGCTTGACGCTGCTG,2.33,3.41,1.96,1.4,3.46
CCGATTAACATCACAAACTTCCCTGATGTTAATCGGGTCTTGATTCGCTTGACGCTGCTG,3.81,4.26,2.51,3.48,4.68
CCGATTAACATCAGGGAATTGTATGATGTTAATCGGGTCTTGATTCGCTTGACGCTGCTG,2.85,4.78,3.1,1.21,4.7
CCGATTAACATCAGGCCACCCCCTGATGTTAATCGGGTCTTGATTCGCTTGACGCTGCTG,3.91,2.49,2.66,5.42,5.7
CCGATTAACATCACGGGTTTCCCTGATGTTAATCGGGTCTTGATTCGCTTGACGCTGCTG,3.92,4.58,4.46,7.38,5.5
CCGATTAACATCAAAGAAATCCCTGATGTTAATCGGGTCTTGATTCGCTTGACGCTGCTG,4.82,4.34,1.36,6.17,4.61
CCGATTAACATCATAAAATCCCATGATGTTAATCGGGTCTTGATTCGCTTGACGCTGCTG,2.43,2.92,1.47,6.55,3.1
CCGATTAACATCAAGGAAACCCCTGATGTTAATCGGGTCTTGATTCGCTTGACGCTGCTG,6.7,4.95,2.91,7.36,6.19
CCGATTAACATCAGGGATATTTATGATGTTAATCGGGTCTTGATTCGCTTGACGCTGCTG,2.06,2.7,1.68,2.57,3.73
CCGATTAACATCAGGGGAGTAAATGATGTTAATCGGGTCTTGATTCGCTTGACGCTGCTG,3.1,3,4.51,1.91,3
CCGATTAACATCACACACCCCCCTGATGTTAATCGGGTCTTGATTCGCTTGACGCTGCTG,4.13,3.15,3.85,3.82,3.48
CCGATTAACATCAATATTTCCCATGATGTTAATCGGGTCTTGATTCGCTTGACGCTGCTG,2.29,3.85,5.1,1.61,3.82
CCGATTAACATCAATCTACCCCCTGATGTTAATCGGGTCTTGATTCGCTTGACGCTGCTG,4.86,3.1,7.41,2.3,3.68
CCGATTAACATCACGGGACTCCCTGATGTTAATCGGGTCTTGATTCGCTTGACGCTGCTG,5.53,4.06,1.53,8.72,5
CCGATTAACATCAATATTTACCCTGATGTTAATCGGGTCTTGATTCGCTTGACGCTGCTG,1.68,3.08,3.33,1.66,2.34
CCGATTAACATCAAATACTTCCCTGATGTTAATCGGGTCTTGATTCGCTTGACGCTGCTG,2.22,3.32,2.96,2.69,4.24
CCGATTAACATCAGGGGAGAACCTGATGTTAATCGGGTCTTGATTCGCTTGACGCTGCTG,6.35,4.58,5.4,5.43,5.51
CCGATTAACATCAAGGATTTCCCTGATGTTAATCGGGTCTTGATTCGCTTGACGCTGCTG,4.49,6.09,3.24,6.12,6.2
CCGATTAACATCAGGGGTTTCCATGATGTTAATCGGGTCTTGATTCGCTTGACGCTGCTG,5.75,5.04,1.21,8.15,5.61
CCGATTAACATCAGAATTCCCGCTGATGTTAATCGGGTCTTGATTCGCTTGACGCTGCTG,3.59,4.74,3.87,3.89,3.98
CCGATTAACATCAAGTTTACCCCTGATGTTAATCGGGTCTTGATTCGCTTGACGCTGCTG,3.21,2.2,6.61,2.4,2.91
CCGATTAACATCAGGAATACCCCTGATGTTAATCGGGTCTTGATTCGCTTGACGCTGCTG,6.59,6.44,4.14,6.46,6.92
